The record followed here is PubChem BioAssay (NCI).

About 83,000 compounds went through this panel and 20% of them were active in at least one assay; those are over-represented in the sample as a whole.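 Compound tested at a single concentration for 48 hours in 96-well plates; a percent growth value below 10 was scored as active.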 Unmarked numbers belong to inactive results. Calls of active or inactive are those of the source.

What all share (assay): NCI-60 one-dose screen, 48 h (100 = growth as untreated, 0 = no growth, -100 = all killed)
Common to all, as to conditions: 10 µM unless noted

Assay [1] has as its system SK-MEL-2 melanoma.
In assay [2] the test system is EKVX NSCLC.
In assay [3] the test system is SN12C renal.
Assay [4] concerns TK-10 renal.
The subject of assay [5] is ACHN renal.
For assay [6], the system named is CAKI-1 renal.
Assay [7] has as its system A498 renal.
The subject of assay [8] is CCRF-CEM leukemia.
Assay [9] deals with MOLT-4 leukemia.
In assay [10] the test system is RPMI-8226 leukemia.
The subject of assay [11] is OVCAR-8 ovarian.
Assay [12] has as its system OVCAR-5 ovarian.
Assay [13] deals with OVCAR-4 ovarian.
In assay [14] the test system is SK-OV-3 ovarian.
Assay [15] deals with IGROV1 ovarian.
In assay [16] the test system is OVCAR-3 ovarian.
Assay [17] relates to HS 578T breast.
The test system of assay [18] is NCI/ADR-RES ovarian.
The test system of assay [19] is SR leukemia.
For assay [20], the system named is UO-31 renal.

Regarding `N#Cc1c(-c2ccccc2)nc(SCC(=O)Nc2nc(-c3ccc(Cl)cc3)cs2)[nH]c1=O`, the growth in assay [1] is 92.3%; in [2], 106%; in assay [3] it was 104%; in [4], 110%; in [5], 103%; in assay [6], 89%. Further, the growth was 87.7% in [7]; 92.2% in assay [8]; 89.8% in [9]; 92.5% in assay [10]; 99.1% in assay [11]; 90.7% in assay [12]. Further, the growth in assay [13] is 110%; in assay [14], 85.2%; in [15], 96.5%; in assay [16], 108%; in [17], 88.6%; in assay [18], 103%.

In the case of `Cc1cccc2c3c(sc12)C(c1ccc(F)cc1)C(C#N)=C(N)O3` (centres undefined), the growth was 50.1% in assay [1]; 52.6% in [2]; 25.2% in assay [3]; 78.8% in assay [4]; 24.8% in [5]; -0.939% (active) in assay [6]. Also, the growth is 4.47% (active) in assay [7]; 13.8% in [8]; 12.5% in assay [9]; 9.36% (active) in [19]; 18.9% in [11]; 25.9% in assay [12]. Besides, the growth in [13] was 60.8%; in [14], 60.7%; in [15], 20.6%; in [16], 3.36% (active); in assay [17], 28.7%; in assay [18] it was 12%.

Regarding `CCS(=O)(=O)c1ncnc2nc[nH]c12`, the growth in assay [1] was 100%; in assay [2], 99.3%; in [3], 94.5%; in assay [4] it was 98.2%; in assay [5], 106%; in assay [6], 99.6%. In addition, the growth in assay [7] is 92.8%; in assay [8], 93.3%; in [9], 103%; in assay [10] it was 95.9%; in assay [12] it was 98.1%; in assay [13] it was 106%. The growth in assay [14] was 95.2%; in assay [15], 109%; in assay [16] it was 111%; in assay [17], 97.6%; in assay [18], 104%.

Consider `O=C(O)CCC/C=C\C[C@H]1C=CC(=O)/C1=C/C[C@@H](O)CCc1cccc(C(F)(F)F)c1`, for which the growth in assay [1] is -6.24% (active); in assay [2], 37.9%; in assay [3], -24.7% (active); in assay [4], 11.1%; in [5], -70.3% (active); in [6], 12.6%. The growth in [7] was -12% (active); in [8], 4.1% (active); in assay [9] it was -8.07% (active); in assay [19] it was -7.7% (active); in assay [11], 10.3%; in [12], 8.7% (active). Further, the growth is 32.8% in [13]; 44.3% in assay [14]; -36.1% (active) in [16]; 37.6% in [17]; 5.22% (active) in assay [18].

With `O=c1c2cccc(F)c2sc2c(NCCCNCCO)nc3ccccc3c12`, the growth in assay [1] was 89.8%; in assay [2] it was 55.4%; in assay [3] it was 43.5%; in assay [4], 48.6%; in assay [5] it was 15.3%; in assay [6], 3.45% (active). In addition, the growth in assay [7] is 40.9%; in [8] it was 22.7%; in assay [9] it was -6.18% (active); in [19], -16.6% (active); in assay [11], 32%; in [12] it was 61.8%. The growth in [13] was 34.9%; in assay [14], 56.2%; in assay [15], 24.2%; in assay [16] it was 30.1%; in [17], 37.8%; in assay [18], 31.5%.

For the compound `Cc1ccc(-c2nn(C)c(=O)c3noc(-c4ccc(C)cc4)c23)cc1`, the growth in [1] was 9.26% (active); in assay [2], 56.5%; in [3], 44.1%; in assay [4] it was 47.4%; in [5], 43.5%; in assay [6] it was 37.7%. Further, the growth is 25.6% in assay [7]; 18.9% in assay [8]; 55.8% in assay [9]; 20.4% in assay [10]; 43.8% in [11]; 57.4% in assay [12]. In addition, the growth in assay [13] is 61.4%; in assay [14] it was 26.7%; in assay [15], 48.2%; in [16], 8.74% (active); in assay [17], 28%; in assay [18], 30.4%.

For the compound `O=C(/C=C/c1cccc2ccccc12)c1ccc(NC(=O)c2ccccc2CN2C(=O)c3ccccc3C2=O)cc1`, the growth in [1] was 95.5%; in [2] it was 81.4%; in [3], 80.3%; in assay [4] it was 100%; in [5] it was 73%; in assay [6], 37.9%. For the same compound, the growth in assay [7] is 88.5%; in assay [8] it was 39.7%; in assay [9] it was 51.2%; in assay [19] it was 23.5%; in assay [11] it was 75.4%; in assay [12], 96.6%. For the same compound, the growth in assay [13] is 58.7%; in assay [14], 82.3%; in [16] it was 34.7%; in [17], 66.2%; in assay [18], 61%.

`[O-][n+]1c2ccccc2[n+]([O-])c2c3ccccc3[nH]c21`: the growth is 61.9% in assay [1]; 30.8% in assay [2]; 81.3% in assay [3]; 70% in [20]; 41% in [4]; 87.5% in [5]. In addition, the growth in assay [6] is 48.1%; in assay [8], 82.3%; in assay [9], 98.8%; in [10], 57.9%; in assay [12], 21%; in assay [13] it was 34.4%. The growth was 42.8% in assay [14]; 13.8% in [15]; -20.6% (active) in assay [16]; 96.3% in [17]; 65.4% in assay [18].

Turning to `NCCCNc1nc2ccccc2c2c(=O)c3cc(F)cc(F)c3sc12`, the growth in assay [1] was 111%; in assay [2], 96.8%; in assay [3], 80.8%; in [20], -95% (active); in assay [4] it was 87.1%; in [5], -60.3% (active). For the same compound, the growth is 61.1% in assay [6]; -6.51% (active) in [8]; 60.7% in assay [9]; 69.7% in assay [11]; 50.9% in assay [12]; -62.3% (active) in assay [13]. The growth in [14] was 83.6%; in assay [15] it was 77.9%; in assay [16], 89.7%; in [17], 76.8%; in assay [18] it was 84%.

Take `CSc1nc2ccc(C)cc2cc1/C=N/O`: the growth in [1] is 74.7%; in [2] it was 67.8%; in [3], 91.9%; in [4] it was 101%; in assay [5], 82.8%; in assay [6], 80.4%. In addition, the growth is 105% in [8]; 83% in assay [9]; 106% in assay [10]; 84.6% in assay [11]; 81.6% in assay [12]; 91% in assay [13]. In addition, the growth was 86% in [14]; 87.8% in assay [15]; 106% in assay [16]; 75% in [17]; 98.1% in [18].

In the case of `Cc1cccc2c3c(sc12)C(c1ccc(Cl)cc1)C(C#N)=C(N)O3` (centres undefined), the growth in assay [1] is 45.7%; in assay [2], 44.5%; in assay [3], 25.2%; in assay [4], 71.7%; in assay [5], 25.2%; in assay [6], 8.51% (active). Also, the growth in assay [7] is -6.58% (active); in assay [8], 13.2%; in [9], 11.9%; in assay [19] it was 15.8%; in [11] it was 22.2%; in assay [12], 23.3%. Moreover, the growth in assay [13] was 58.4%; in assay [14], 60.1%; in assay [15], 23.8%; in assay [16] it was -17.3% (active); in assay [17], 15.9%; in assay [18], 9.13% (active).

`O=C(CCN1C(=O)/C(=C/c2ccc(O)cc2)SC1=S)Nc1ccccc1`: the growth in assay [1] was 111%; in [2], 100%; in [3] it was 87.6%; in [4] it was 102%; in [5] it was 92%; in [6], 97.1%. In addition, the growth in assay [7] is 97.8%; in assay [8], 72.2%; in [9], 85.5%; in assay [19] it was 119%; in [11], 94.6%; in assay [12] it was 106%. The growth was 89.6% in assay [13]; 65.9% in assay [14]; 94.6% in assay [15]; 108% in assay [16]; 93.3% in assay [17]; 99.1% in [18].

For `COc1cc2oc(-c3ccc(O)cc3)cc(=O)c2c(O)c1-c1c(OC)cc(O)c2c(=O)cc(-c3ccc(O)cc3)oc12`, the growth in assay [1] is 51.9%; in assay [2], 85.5%; in assay [3] it was 15.8%; in assay [4], 75.3%; in [5] it was 49.4%; in [6], 26.9%. For the same compound, the growth in [7] was 83.9%; in assay [8], 44.9%; in [9], 32.6%; in [11], 28.1%; in [12], 101%; in assay [13], 67.8%. In addition, the growth in [14] was 37.5%; in assay [15], 16.7%; in assay [16], 29.3%; in assay [17], 17.5%; in assay [18], 79.6%.

In the case of `COc1ccc(C2CC(c3ccc(Nc4nc(Nc5ccc(F)cc5)nc(Nc5ccc(Cl)cc5)n4)cc3)=NN2C(C)=O)cc1` (centres undefined), the growth in [1] is 96.1%; in assay [2] it was 109%; in [3] it was 103%; in [4] it was 103%; in [5], 91.7%; in assay [6], 108%. Moreover, the growth is 129% in [7]; 124% in assay [8]; 93% in [9]; 107% in assay [19]; 90.8% in assay [10]; 104% in assay [12]. For the same compound, the growth in assay [13] was 99.3%; in assay [14] it was 107%; in [16], 128%; in assay [17], 108%; in [18], 85%.

For `Cc1nc(/N=C(\N)NC(=O)Nc2ccccc2Cl)sc1C`, the growth in assay [1] was 45.6%; in [2], 48.7%; in assay [3], 42.7%; in [4] it was 70.7%; in [5], 52.3%; in assay [6], 30.9%. Besides, the growth in assay [7] was -15.9% (active); in assay [8] it was 16.4%; in assay [9] it was 43.6%; in [10], 8.06% (active); in assay [11] it was 33.9%; in assay [12], 51.3%. Also, the growth is 55.1% in [13]; 45.4% in assay [14]; 42.8% in assay [15]; 12.1% in assay [16]; 13.5% in assay [17]; 15.7% in assay [18].

For `O=C(O)c1cn(C2CC2)c2cc(N3CCN(C(=O)Nc4nc(-c5ccc(Cl)cc5)cs4)CC3)c(F)cc2c1=O`, the growth in assay [1] is -18.9% (active); in assay [2], 19.6%; in assay [3], 7.2% (active); in [4] it was 21.8%; in assay [5], 6.02% (active); in assay [6], 17.1%. Besides, the growth in assay [7] was -3.82% (active); in assay [8] it was 13.6%; in assay [9], 2.05% (active); in assay [19], 11.2%; in [11] it was 7.37% (active); in assay [12], 27.5%. Besides, the growth in [13] is 23.7%; in assay [14], -2.39% (active); in assay [16], 5.86% (active); in assay [17] it was 35.5%; in [18], 38.1%.
